Counter-ions that a name gives are not always drawn.

The test system of this experiment is Danio rerio larvae (5 dpf). As to the kind of experiment: startle response to 20-s acoustic pulses, difference vs DMSO (percentage points (treated minus DMSO)); higher = more of the behaviour than the DMSO vehicle control. The following applies: 10 µM; exposure time: 3 h pre-incubation + 3 h imaging. The protocol:
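5-dpf wild-type zebrafish larvae were imaged in 96-well plates. They were treated with 190 Tocris FDA-approved drugs at 10 µM (1 µl/ml DMSO) for 3 h before and 3 h during imaging at 28.5 °C, 48 larvae per drug. Automated image analysis gave % time moving and optomotor responses. Values are drug group mean minus DMSO vehicle mean (n=844), in percentage points, for 10 behaviours.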
`C=CCN1C[C@H](C(=O)N(CCCN(C)C)C(=O)NCC)C[C@@H]2c3cccc4[nH]cc(c34)C[C@H]21` [Cabergoline]: the “startle response to 20-s acoustic pulses” value is -8.7. With `CC(C)C[C@H]1C(=O)N2CCC[C@H]2[C@]2(O)O[C@](NC(=O)[C@@H]3C=C4c5cccc6[nH]c(Br)c(c56)C[C@H]4N(C)C3)(C(C)C)C(=O)N12` [Bromocriptine mesylate] the figure was -8.49. With `Cc1cccc([C@H](C)c2c[nH]cn2)c1C` [Dexmedetomidine hydrochloride] the figure was 6.09; with `O=c1[nH]c2ccccc2n1C1CCN(CCCC(c2ccc(F)cc2)c2ccc(F)cc2)CC1` [Pimozide], 2.42. Then `CCN(C)C(=O)Oc1cccc([C@H](C)N(C)C)c1` [Rivastigmine tartrate], with 5.58; and `N[C@@H]1C[C@H]1c1ccccc1` [Tranylcypromine hydrochloride], with -9.81; and `CC[C@@H](C(N)=O)N1CCCC1=O` [Levetiracetam], with 1.64. Take `COc1ccc(C(CN(C)C)C2(O)CCCCC2)cc1` (configuration not stated) [Venlafaxine hydrochloride]: the “startle response to 20-s acoustic pulses” value is -5.93.

In the case of `COc1cc2c(cc1OC)C1CC(=O)C(CC(C)C)CN1CC2` (configuration not stated) [Tetrabenazine], the “startle response to 20-s acoustic pulses” value was -5.81. Then `CN1C[C@H](C(=O)N[C@]2(C)O[C@@]3(O)[C@@H]4CCCN4C(=O)[C@H](Cc4ccccc4)N3C2=O)C[C@@H]2c3cccc4[nH]cc(c34)C[C@H]21` [Dihydroergotamine mesylate], with 5.17; and `C=C1C[C@@H]2[C@H](CC[C@]3(C)C(=O)CC[C@@H]23)[C@@]2(C)C=CC(=O)C=C12` [Exemestane], with 2.55. With `CC(O)(CS(=O)(=O)c1ccc(F)cc1)C(=O)Nc1ccc(C#N)c(C(F)(F)F)c1` (configuration not stated) [Bicalutamide] the figure was 0.332.
